# HCMV inh: human cytomegalovirus inhibition | HFF cells, HCMV-luciferase reporter, 72 h; active compounds read low | activity change, negative = inhibition, % at 57.5 µM | 410,000 tested, 4.5% active | AID 1259415; in the data active = activity change below about -60%; inconclusive = no clear call, values can overlap the other calls; inactive = above about -39%
#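 Two compound doses tested in HFFs infected with HCMV-luciferase, MOI 1 PFU/cell, 72 h at 37C. Lysate luminescence read with OneGlo; data normalized against buffer-only and 10uM Salinomycin inhibitor controls.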
# Marburg entry inh: inhibitors of Marburg virus binding or cell entry | 300,000 tested, 1.8% active | Marburg virus pseudotyped entry inhibition, cell reporter | Potency, µM (doses to about 37.8 µM), hits mostly inhibitors; calls by dose curve; tested in HEK293 cells
# FBPA Giardia inh: Giardia lamblia aldolase inhibition | 290,000 tested, 0.71% active | purified Giardia FBPA | A8B2U2 | Potency, µM (highest dose often 59.6 µM), hits mostly inhibitors; note: nearly all actives have a fitted effect of over 55% in size
# Target sequence (A8B2U2 whole entry, looked up): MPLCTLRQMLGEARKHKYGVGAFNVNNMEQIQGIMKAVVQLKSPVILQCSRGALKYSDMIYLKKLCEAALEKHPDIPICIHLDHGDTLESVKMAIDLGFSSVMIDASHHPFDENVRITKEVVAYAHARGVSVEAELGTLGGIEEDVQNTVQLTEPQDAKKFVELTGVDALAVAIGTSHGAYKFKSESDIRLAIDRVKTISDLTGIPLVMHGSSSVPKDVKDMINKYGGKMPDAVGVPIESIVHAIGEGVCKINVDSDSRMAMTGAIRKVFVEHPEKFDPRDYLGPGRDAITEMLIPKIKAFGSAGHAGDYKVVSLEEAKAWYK
#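 40 nM FBPA preincubated 10 min at RT with compound (up to 57.5 uM final), then substrate plus GAPDH/TPI/NAD/arsenate coupling and diaphorase/resazurin added. Fluorescence read after 20 min at RT, 525/598 nm.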
# FMDV antiviral: antivirals against foot and mouth disease virus; FMDV antiviral cell-based qHTS; Potency, µM (series often up to 57.9 µM), most hits filed as inhibitors; 410,000 tested, 1.2% active; calls by dose curve; tested in HEK293T cells; note: read-out not given here; nearly all actives have a fitted effect of over 45% in size
# HCV inhibitor: blocks hepatitis C virus; 340,000 tested, 3.4% active; Huh7.5.1 HCVcc-Cre infection, luciferase reporter, 44 h; Potency, µM (top dose mostly 41.8 µM), actives largely listed as inhibitors
#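 Infectious HCVcc-Cre (~0.5 moi) was added to cells just after compound, with cells seeded 4 h earlier at 1,000 per well. Luciferase activity after 44 h culture reported infection; substrate was incubated 15 min at room temperature before reading.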
# LASV entry inh: inhibitors of Lassa virus binding or cell entry; 300,000 tested, 1.2% active; Potency, µM (doses to about 37.9 µM), usual class: inhibitors; Lassa virus pseudotype entry inhibition, cell reporter; calls by dose curve; tested in HEK293 cells; note: nearly all actives have a fitted effect of over 50% in size
# Numbers stand for hits; – = inactive; ? = inconclusive; · = no result shown; ! = repeats disagree; [ ] = dose if it differs, or a comment. An excerpt weighted towards active compounds, which were near 8.3% of everything screened. Unless noted, calls come from the whole dose curve; as a rule, active = well fitted curve in the direction sought with a large enough effect; inconclusive = small, poorly fitted or top-dose-only effect, or another doubt; inactive = no such curve, though single readings can be large; an effect the other way counts as inactive or inconclusive.
SMILES,HCMV inh,Marburg entry inh,FBPA Giardia inh,FMDV antiviral,HCV inhibitor,LASV entry inh
S=c1sc2c(N3CCN(Cc4ccccc4)CC3)ncnc2n1-c1ccccc1,–,?,–,28.2µM,–,–
O=C(Nc1cccc2ncccc12)c1cccc(Br)c1,–,–,–,–,–,–
COC(=O)CC=C[C@@H](C)[C@@H](C=NO[C@@H](C)c1cn([C@H](CO)Cc2ccccc2)nn1)NS(=O)(=O)c1ccc(C)cc1,·,–,·,·,·,–
COc1ccc(/C(C)=N/NC(=O)c2nnn(-c3nonc3N)c2-c2cccs2)cc1,–,–,·,?,–,–
O=C(Cn1cc(COc2ccc3ccc(=O)oc3c2)nn1)c1ccc(O)cc1,–,·,·,–,2.51µM,?
CC(=O)NC(c1cccc([N+](=O)[O-])c1)c1c(OC(C)=O)ccc2ccccc12 (centres undefined),–,?,·,–,–,–
O=C(Nc1cccc(C(=O)OCc2cc(=O)n3c4c(sc3n2)CCCC4)c1)c1ccccc1,–,·,·,–,·,–
CC(=O)Nc1ccc(C(=O)NNS(=O)(=O)c2ccc(C)cc2)cc1,?,–,–,–,–,–
O=c1ccc2cc3ccoc3cc2o1,–,·,–,–,–,·
Cc1cccc(C(=O)Nc2ccc(C(=O)OCc3cc(=O)n4nc(C5CC5)sc4n3)cc2)c1,–,·,·,14.1µM,·,3.16µM
CCOc1cc(CNCCO)ccc1OCC(=O)NC(C)(C)C,–,–,–,–,–,–
Cc1cc2ccccn2c1C(=O)c1cc([N+](=O)[O-])cc([N+](=O)[O-])c1,?,–,–,?,?,–
COc1ccc(CNC(=O)Cn2c(SCC(=O)Nc3ccc(OC)cc3)nc3ccccc32)cc1,–,·,·,–,·,–
N/C(Cc1cccc2ccccc12)=N\OC(=O)c1cccs1,·,–,–,–,–,–
Cc1cccc(C)c1OCc1cc(=O)n2c3c(sc2n1)CCCC3,–,–,·,?,·,–
C=CCn1c(O)c(N=NC(=S)Nc2ccc(OC)cc2)c2ccccc21,-71.6,?,–,–,?,?
CCn1c(=S)[nH]c2scc(-c3cccs3)c2c1=O,-63,–,–,–,–,–
C=C(CN(C)C)C(=O)c1ccc(C)cc1C,-77,?,·,–,?,?
CCOc1cc2[nH]c(=O)n(CCCCC(=O)N3CCCCCC3)c(=O)c2cc1OCC,-104,–,–,–,–,?
COc1cccc2c1C(CO)N1C(C#N)C3CC(C(=O)O)C(C1C2)N3C (centres undefined),-77,·,?,–,1.1µM,·
CCCc1nc2c(=O)n(C)c(=O)nc-2n(C)n1,-98.5,?,5µM,2.51µM,2.51µM,1µM
CC[C@]12c3[nH]c4cc(CCC(=O)N(C)C)ccc4c3CCN1C(=O)[C@@H](CC(=O)NCc1cccc(C(F)(F)F)c1)C[C@@H]2C(=O)N1CCN(C(=O)C2CC2)CC1,–,·,·,–,0.562µM,·
CC1(C)CC(=O)c2c(Cc3ccccc3)n[nH]c2C1,–,–,–,–,–,–
CCc1cc2c3c(c1)C1(C(=O)N3C(C)(C)CC2C)C(C#N)=C(N)N2C(=C1C#N)Nc1ccccc12 (centres undefined),?,?,–,?,?,13µM
Cc1ccc(S(=O)(=O)N(C)C)cc1NC(=O)CN1C(=O)NC(Cc2c[nH]c3ccccc23)C1=O (centres undefined),–,·,–,–,–,·
SMILES,HCMV inh,Marburg entry inh,FBPA Giardia inh,FMDV antiviral,HCV inhibitor,LASV entry inh
COc1cc(OC)c(NC(=O)CCCn2nc(C)c3sc4ccccc4c3c2=O)cc1Cl,–,3.2µM,·,–,·,?
CC(=O)c1ccc(OCC(=O)c2cc(C)n(-c3ccc4c(c3)OCO4)c2C)cc1,–,?,–,?,12.6µM,?
O=C(C1CCCO1)N1CCN(C(=S)Nc2ccc(Cl)cc2)CC1 (centres undefined),–,?,–,–,–,–
O=[N+]([O-])c1ccc(C=Nc2ccc(Cl)c([N+](=O)[O-])c2)s1,-98.6,·,?,·,·,·
Cc1nn2c(=O)cc(COC(=O)c3ccc(NC(=O)c4cccc(Br)c4)cc3)nc2s1,–,·,·,17.8µM,·,–
Cc1cc2cc(C#N)c(NCCNC(=S)NCCCN3CCOCC3)nc2cc1C,–,–,–,–,?,–
CCC(=O)N1CCN(c2ccc(NC(=O)c3cc4ccccc4o3)cc2Cl)CC1,-103.6,11.2µM,?,8.91µM,11.2µM,?
Cc1cccc(CNC(=O)CCCN2C(=O)COc3ccc(C)cc32)c1,–,–,·,–,·,–
CCCC(=O)NNC(=O)CCC(=O)NCc1ccccc1,–,–,–,–,–,–
COc1ccccc1C/C(N)=N/OC(=O)c1cccs1,–,11µM,–,–,?,10µM
COc1cccc(-c2nnc3n2N=C(C(C)(C)C)CS3)c1,-98,–,–,–,11µM,–
Cc1ccc(NCN2C(=O)C3C4C=CC(C4)C3C2=O)cc1 (centres undefined),–,?,–,–,–,–
COc1cc(/C=C2\C(=O)ON=C2c2ccc(Cl)cc2)ccc1O,–,?,·,25µM,–,–
COc1ccccc1-c1cc(C(=O)N/N=C/c2ccc(C)s2)c2ccccc2n1,–,8.91µM,–,–,?,7.08µM
COc1ccc(OC)c(C2=Nn3c(nnc3-c3ccncc3)SC2)c1,–,4µM,·,–,–,?
CC12CCC(C(=O)NNc3ccccc3)(OC1=O)C2(C)C (centres undefined),–,·,–,–,–,·
CCc1cc(/C(Cc2ccccn2)=N\O)c(O)cc1O,?,–,–,–,22µM,–
COc1ccccc1NC(=O)CSCc1cc(=O)c2cccc(Cl)c2[nH]1,–,·,·,–,·,–
CSc1ncccc1C(=O)NCC1Cc2cc(-c3cnccn3)ccc2O1 (centres undefined),·,·,·,–,·,·
CCOC(=O)c1ccc(NC(=O)COc2ccc(CNCCO)cc2OCC)cc1,–,10µM,–,–,8.9µM,·
CC(C)C(NC(=O)c1ccoc1)c1nnc2n1CCN(Cc1ccc3c(c1)Cc1ccccc1-3)CC2 (centres undefined),·,·,·,–,·,·
C=CCNC(=S)Nc1ccc(OC(F)F)c(Cl)c1,?,–,–,–,11.2µM,?
Cc1cc(OCC(=O)NCC2(N3CCN(C)CC3)CCCCC2)cc(C)c1Cl,-82,?,·,–,·,–
CCN1CCN(c2ncnc3c2sc(=S)n3-c2ccccc2)CC1,–,–,–,–,–,–
CCOC(=O)N(O)c1ccc(C=Cc2ccccc2)cc1,-62.2,1.26µM,·,–,3.98µM,0.631µM
Cc1cccn2c(CNCC3OCCc4ccccc43)c(C(=O)N3CCCCC3)nc12 (centres undefined),?,10µM,–,–,–,–
O=C(NCCC1CCCCN1S(=O)(=O)c1cccs1)C(=O)Nc1ccccc1F (centres undefined),–,?,·,–,8.91µM,–
COc1ccc2cc3[n+](cc2c1O)CCc1cc2c(cc1-3)OCO2,–,·,·,10µM,·,·
COc1cccc(C2CC(c3cccc(NS(C)(=O)=O)c3)=NN2C(=O)c2ccccc2)c1OC (centres undefined),-73,?,–,–,?,14µM
COc1ccc(NC(=O)N2CC[C@@]3(CCCN(C(C)=O)C3)C2)cc1,·,·,–,–,·,·

# From PubChem BioAssay
